High-throughput results from PubChem.
NRP1-CendR mod – modulators of CendR peptide binding to NRP-1, primary screen, biochemical, fluorescence polarization, uHTS; inhibition, % at 25 µM; FAM-RPARPAR peptide binding to NRP-1; 360,000 tested, 0.85% active;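 active means inhibition or corrected inhibition above about 18%, plus a signal ratio from 0.5 to 1.5, limit read from the data, passing the limit was not always enough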
beta cell repl – inducers of MIN6 beta-cell proliferation, primary screen, ATP luminescence, uHTS; MIN6 cells proliferation, ATPlite luminescence, 48 h; cells starved in 0.2% serum; 100% = growth in 10% serum; proliferation, % at 10 µM; 330,000 tested, 0.29% active; AID 2380, 2010;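 active means compounds whose signal lies at least 3.5 SD above the mean of all wells on their plate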
A3G deaminase – APOBEC3G DNA deaminase inhibitors, primary screen, biochemical, fluorescence, single-stranded DNA substrate, uHTS. DNA dC->dU-editing enzyme APOBEC-3G (Homo sapiens), Q9HC16. recombinant A3G, ssDNA deamination FAM/TAMRA fluorescence. inhibition, % at 20 µM. 330,000 tested, 0.28% active;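 active means inhibition of at least 40% at 20 µM, with no more than 30% in the related APOBEC3A deaminase screen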
VLA-4 inh – inhibition in human VLA-4 binding assay, primary screen, VLA-4 allosteric modulator project, MLPCN library, flow cytometry, VLA-4 expressing cells; Integrin alpha-4 (Homo sapiens), P13612; ligand binding flow cytometry; inhibition, % (about 7 µM as worked out from the volumes in the protocol); 330,000 tested, 0.2% active; in the data active means inhibition above about 50%
APOBEC3A inh – APOBEC3A ssDNA deaminase inhibitors, primary screen, selectivity assay for APOBEC3G inhibitor project, biochemical, FAM/TAMRA oligo cleavage fluorescence | DNA dC->dU-editing enzyme APOBEC-3A (Homo sapiens), P31941 | recombinant A3A, FAM/TAMRA ssDNA deamination fluorescence | inhibition, % at 20 µM | 330,000 tested, 0.41% active | AID 493011, 2011;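 active means at least 40% inhibition at 20 µM here, with at most 30% in a related deaminase screen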
APOBEC3A confirm – APOBEC3A deaminase inhibitors, retest, confirmation, selectivity assay for APOBEC3G inhibitor project, biochemical, single concentration, fluorescence readout; shares compounds with APOBEC3A inh; recombinant A3A, ssDNA deaminase UDG fluorescence assay; inhibition, % at 20 µM; 1,400 tested, 63% active;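 active means inhibition reaching a set limit, 80% of the first screen's cutoff, at 20 µM in any replicate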
UDG A3A counter – E. coli UDG inhibitors, confirmation, counter-screen for APOBEC3A inhibitor project, biochemical, single concentration, fluorescence, FAM/TAMRA oligo; 1,000 tested, under 10 active; shares compounds with APOBEC3A inh; AID 504714, 2011; UDG counterscreen, FAM/TAMRA uracil oligo fluorescence; inhibition, % at 20 µM; call rule not given here
Large screens that a line does not name were inactive (follow-up assays come after a bar, where shown). Rows were chosen to be rich in hits. Some 1.8% of all compounds tested hit in one or more screens of this group.

CC[n+]1c(C)n(C)c2cc(S(=O)(=O)N(C)C)ccc21	APOBEC3A inh 82 | APOBEC3A confirm 77 | UDG A3A counter inactive
Cc1cccc(C(=O)Nc2ccc(S(=O)(=O)N3CCOCC3)cc2C)c1	APOBEC3A inh 43 | APOBEC3A confirm 52 | UDG A3A counter inactive
CSCCOC(=O)c1[nH]c2c(c1C)C(=O)CC(c1ccco1)C2 (centres undefined)	APOBEC3A inh 44 | APOBEC3A confirm 39 | UDG A3A counter inactive
CCNC(=O)Cn1cc(C#N)c2ccccc21	APOBEC3A inh 53 | APOBEC3A confirm inactive
Brc1ccc2ncnc(NCc3ccco3)c2c1	none
O=C(c1ccc(Cl)cc1)C1CCN(C(=O)c2ccccc2)CC1	none
Cc1cc(O)c(S(=O)(=O)c2ccccc2)c(C)c1NS(=O)(=O)c1ccccc1	none
CC12CC3(C)CC(C)(C1)CC(C(=O)NCC(=O)O)(C2)C3	APOBEC3A inh 50 | APOBEC3A confirm inactive | UDG A3A counter inactive
CCN(CC)C(=O)Cn1c(C)c(/C=C/c2cc[n+](C)cc2)c2ccccc21	APOBEC3A inh 64 | APOBEC3A confirm 62 | UDG A3A counter inactive
Cc1ccccc1OCC(=O)Nc1ccc(N2CCN(C)CC2)c(Cl)c1	none
CCn1c(/C=C/N(C(C)=O)c2ccccc2)[n+](CC)c2ccc(Cl)cc21	APOBEC3A inh 63 | APOBEC3A confirm 64 | UDG A3A counter inactive
Nn1c(SCC(=O)Nc2ccc3c(c2)OCCO3)nnc(CCC(=O)O)c1=O	APOBEC3A inh 74 | APOBEC3A confirm 60 | UDG A3A counter inactive
C=CCn1c(C)c(/C=C/c2cc[n+](C)cc2)c2ccccc21	APOBEC3A inh 42 | APOBEC3A confirm 59 | UDG A3A counter inactive
CC(C)CN(C(=O)COC(=O)c1c(Cl)ccc(Cl)c1Cl)C1CCS(=O)(=O)C1 (centres undefined)	none
O=C(COC(=O)CNS(=O)(=O)c1ccc(Cl)cc1)NC1CCCCC1	none (no result: VLA-4 inh)
N/C(=N\OC(=O)Cc1ccc([N+](=O)[O-])cc1)c1cccc(Br)c1	none
COc1ccc2c(c1)[N+](C)(C)C(C)(C)C=C2C	APOBEC3A inh 56 | APOBEC3A confirm 82 | UDG A3A counter inactive
Cc1ccnc(NC(c2cccnc2)c2ccc3cccnc3c2O)c1 (centres undefined)	none
CCOc1ccc2c(c1)[N+](C)(C)C(C)(C)C=C2C	APOBEC3A inh 78 | APOBEC3A confirm 70 | UDG A3A counter inactive
C=CCn1cccc(C(=O)Nc2ccc(OC)c(Cl)c2)c1=O	APOBEC3A inh 48 | APOBEC3A confirm inactive | UDG A3A counter inactive
CCOC(=O)N1CCN(C(=O)c2cn(CC)c3ccc(S(=O)(=O)N(C)C4CCCCC4)cc3c2=O)CC1	none
COc1ccc(/C=N/NC(=O)CN(C2=NS(=O)(=O)c3ccccc32)c2ccccc2)cc1	none
Cc1cccc(NC(=O)CNC(=O)Cn2ncc(Cl)c(Cl)c2=O)c1C	APOBEC3A inh 49 | APOBEC3A confirm 38 | UDG A3A counter inactive
C[n+]1cccc(C(=O)NCC2CCCO2)c1 (centres undefined)	APOBEC3A inh 79 | APOBEC3A confirm 75 | UDG A3A counter inactive
CCn1c(C)[n+](CC)c2ccc(C(=O)N(C)c3ccccc3)cc21	APOBEC3A inh 71 | APOBEC3A confirm 80 | UDG A3A counter inactive
COc1ccccc1CCC(=O)OCC(=O)Nc1ccc2[nH]c(=O)[nH]c2c1	none
CCN1/C(=C2\C(=O)N(c3ccccc3)N=C2C)C=Cc2cc(C)ccc21	APOBEC3A inh 49 | APOBEC3A confirm inactive
CC1CCCN(S(=O)(=O)c2cc3c4c(c2)CCN4C(=O)CC3)C1 (centres undefined)	none
Nn1c(SCC(=O)Nc2ccc3c(c2)OCCO3)nnc1C(F)(F)F	APOBEC3A inh 61 | APOBEC3A confirm inactive
COCCCNC(=O)c1ccccc1N(Cc1ccccc1)S(=O)(=O)c1ccccc1	APOBEC3A inh 55 | APOBEC3A confirm inactive
Cc1cccc(NC(=O)CSCC(=O)Nc2cc(S(=O)(=O)N3CCOCC3)ccc2N2CCCC2)c1	APOBEC3A inh 96 | APOBEC3A confirm inactive | UDG A3A counter inactive
Cc1ccc(NC(=O)CCCc2nc3ccccc3c(=O)[nH]2)c(Cl)c1	none
O=C(CC12CC3CC(CC(Br)(C3)C1)C2)NC1CCCC1	none
Cc1ccccc1CC(=O)Nc1ccc(S(=O)(=O)N2CCN(C)CC2)cc1	none
CC(=O)OCC[C@H](NS(=O)(=O)OCC(Cl)(Cl)Cl)c1ccccc1	none
Cc1ccc(N(Cc2cc3ccccc3[nH]c2=O)S(=O)(=O)c2ccccc2)cc1	none
Cc1ccc(CSc2ncn(-c3ccccc3)n2)cc1	APOBEC3A inh 41 | APOBEC3A confirm inactive
COc1ccc(C(=O)N(C)Cc2cnn(Cc3ccccc3)c2)cc1S(=O)(=O)N1CCOCC1	none
C[n+]1cccc(C(=O)Nc2ccccc2)c1	APOBEC3A inh 70 | APOBEC3A confirm 57 | UDG A3A counter inactive
O=C(Cn1ccc([N+](=O)[O-])n1)N1CCc2ccccc21	none
COCc1cc(Sc2ccc(Cl)cc2)nc(-c2ccccc2)n1	none
O=C(Nc1ccccc1Oc1ccccc1)C1=COCCO1	none
Cc1ccccc1C(=O)N1CCC(C(=O)Nc2nccs2)CC1	none
N#Cc1ccccc1OCC(=O)OCC(=O)c1ccc2c(c1)NC(=O)CO2	none
COCCOC(=O)c1[nH]c2c(c1C)C(=O)CC(c1ccco1)C2 (centres undefined)	APOBEC3A inh 56 | APOBEC3A confirm 45 | UDG A3A counter inactive
Cc1nnc(SC(C)C(=O)Nc2nccs2)s1 (centres undefined)	APOBEC3A inh 71 | APOBEC3A confirm inactive
Cc1nnc(NC(=O)C(C)Sc2nncn2C)s1 (centres undefined)	APOBEC3A inh 69 | APOBEC3A confirm inactive | UDG A3A counter inactive
CCCCn1c(N)c(-c2nc3ccccc3o2)c2c([N+](=O)[O-])nn(C)c(=O)c21	APOBEC3A inh 53 | APOBEC3A confirm inactive
CCOC(=O)c1ccc2c(c1)n(CC)c(C)[n+]2CC	APOBEC3A inh 73 | APOBEC3A confirm 69 | UDG A3A counter inactive
CC(C)c1ccc(N(CC(=O)NN=C2CCN(C)CC2)S(=O)(=O)c2ccccc2)cc1	APOBEC3A inh 65 | APOBEC3A confirm inactive | UDG A3A counter inactive
